Results filed as inconclusive are left out. Active and inactive are the calls of the source. Calls come from the whole dose curve; as a rule, active = well fitted inhibition curve with a large enough effect; inconclusive = small, poorly fitted or top-dose-only effect; inactive = flat fitted curve, though single readings scatter.
Experiments:
[1] = Drug repurposing screens with cells derived from glioblastoma tumor samples (AID 1345199); conditions: GBM patient neurospheres viability, ATP luminescence, 48 h; note: nearly all actives have a fitted effect of over 40% in size
In short: (§1)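 Primary testing used CD133+ neurospheres from four GBM patients, seven concentrations, 48 h exposure and ATP-based viability; confirmation added three slower-growing patient lines.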

[2] = test system: astro; test: as above; conditions: viability, ATP luminescence, 48 h; series mostly up to 45.9 µM
In short: as §1

[3] = at 45.9 µM (top of the series), tumour line B
[4] = at 45.9 µM (top of the series), tumour line D
[5] = at 46 µM (top of the series), tumour line A
[6] = at 46.1 µM (top of the series), tumour line C
[7] = at 20 µM (top of the series), tumour line C
% is set by controls: 0 for no effect and ±100 for the full control effect; potency is the fitted concentration of half-maximal effect.

CC(=O)[O][Al][O]C(C)=O
inactive: activity, negative = cell killing [1, 3] -5.15% | activity, negative = cell killing [1, 4] -14.6% | activity, negative = cell killing [1, 5] -26.4% | activity, negative = cell killing [1, 6] -11.8% | Potency [2]

CC(CNC(=O)c1cccnc1)NC(=O)c1cccnc1 (stereo not given)
inactive: activity, negative = cell killing [1, 3] -10.6% | activity, negative = cell killing [1, 4] -9.97% | activity, negative = cell killing [1, 5] -56.9% | activity, negative = cell killing [1, 6] -14.1% | Potency [2]

O=C(O)[C@H]1CN(C/C=C/P(=O)(O)O)CCN1
inactive: activity, negative = cell killing [1, 3] -1.77% | activity, negative = cell killing [1, 4] 1.08% | activity, negative = cell killing [1, 5] -25.5% | activity, negative = cell killing [1, 6] -5.57% | Potency [2]

Cn1c(O)c(N=NC(N)=S)c2ccccc21
active: Potency ([1]; tumour line A) 31.6 µM
inactive: activity, negative = cell killing [1, 3] -22.4% | activity, negative = cell killing [1, 4] -18.5% | activity, negative = cell killing [1, 6] -19.8% | Potency [2]

CCCc1ccc(C(=O)O)cc1
inactive: activity, negative = cell killing [1, 3] -12.5% | activity, negative = cell killing [1, 4] -19.9% | activity, negative = cell killing [1, 5] -22.4% | activity, negative = cell killing [1, 6] 3.37% | Potency [2]

OCCCNc1ccccc1
inactive: activity, negative = cell killing [1, 3] 1.67% | activity, negative = cell killing [1, 4] -0.692% | activity, negative = cell killing [1, 5] -52.2% | activity, negative = cell killing [1, 6] -9.32% | Potency [2]

CC(C)(C)NCC(O)CSc1nc(-c2ccc(C(N)=O)s2)cs1 (stereo not given)
inactive: activity, negative = cell killing [1, 3] -20.2% | activity, negative = cell killing [1, 4] -9.92% | activity, negative = cell killing [1, 6] -12.2% | Potency [2]
active: Potency ([1]; tumour line A) 17.8 µM

F[Si-2](F)(F)(F)(F)F
inactive: activity, negative = cell killing [1, 3] 5.47% | activity, negative = cell killing [1, 4] -3.02% | activity, negative = cell killing [1, 5] -17.6% | activity, negative = cell killing [1, 6] 30.2% | Potency [2]

CC(C)[C@@H]1CC[C@@H](C)C[C@H]1OC(=O)c1ccccc1O
inactive: activity, negative = cell killing [1, 3] -16.3% | activity, negative = cell killing [1, 4] -12.7% | activity, negative = cell killing [1, 5] -21.2% | activity, negative = cell killing [1, 6] -34.9% | Potency [2]

O=C(CO)[C@@H](O)[C@H](O)[C@@H](O)C(=O)O
inactive: activity, negative = cell killing [1, 3] -4.69% | activity, negative = cell killing [1, 4] -4.84% | activity, negative = cell killing [1, 5] -22.3% | activity, negative = cell killing [1, 6] -9.16% | Potency [2]

CO[C@H]1C[C@H](O[C@H]2[C@H](C)[C@@H](O[C@@H]3O[C@H](C)C[C@H](N(C)C)[C@H]3O)[C@@H](C)C[C@]3(CO3)C(=O)[C@H](C)[C@@H](O)[C@@H](C)[C@@H](C)OC(=O)[C@@H]2C)O[C@@H](C)[C@@H]1O
inactive: activity, negative = cell killing [1, 7] -8.16% | activity, negative = cell killing ([1]; at 21.2 µM (top of the series), tumour line B) -0.194% | activity, negative = cell killing ([1]; at 21.2 µM (top of the series), tumour line D) -29.4% | activity, negative = cell killing ([1]; at 21.3 µM (top of the series), tumour line A) -24% | Potency [2]

CC(C)N1CCN(c2ccc(OC[C@H]3CO[C@](Cn4cncn4)(c4ccc(Cl)cc4Cl)O3)cc2)CC1
inactive: activity, negative = cell killing [1, 7] -6.28% | Potency [2]
active: Potency ([1]; tumour line A) 2.51 µM | Potency ([1]; tumour line B) 14.1 µM | Potency ([1]; tumour line D) 10 µM

H-RKDVY-OH
inactive: activity, negative = cell killing [1, 3] -2.29% | activity, negative = cell killing [1, 4] 4.86% | activity, negative = cell killing [1, 5] -6.05% | activity, negative = cell killing [1, 6] -18.9% | Potency [2]

O=C(NCCNCC(O)COc1ccc(O)cc1)N1CCOCC1 (stereo not given)
inactive: activity, negative = cell killing [1, 3] -5.84% | activity, negative = cell killing [1, 4] -3.52% | activity, negative = cell killing [1, 5] -55.7% | activity, negative = cell killing [1, 6] -0.52% | Potency [2]

CNC(=O)c1c(I)c(C(=O)NCC(=O)Nc2c(I)c(C(=O)O)c(I)c(C(=O)NCCO)c2I)c(I)c(N(C)C(C)=O)c1I
inactive: activity, negative = cell killing [1, 3] -2.37% | activity, negative = cell killing [1, 4] -21.2% | activity, negative = cell killing [1, 5] -7.61% | activity, negative = cell killing [1, 6] 3.32% | Potency [2]

CC[C@H](CC[C@@H](C)[C@H]1CC[C@H]2[C@@H]3CC=C4C[C@@H](O)CC[C@]4(C)[C@H]3CC[C@]12C)C(C)C
inactive: activity, negative = cell killing [1, 3] -10.4% | activity, negative = cell killing [1, 4] -2.23% | activity, negative = cell killing [1, 5] -16.4% | activity, negative = cell killing [1, 6] -13.1% | Potency [2]

C=CC(=O)O
inactive: activity, negative = cell killing [1, 3] -8.62% | activity, negative = cell killing [1, 4] -6.79% | activity, negative = cell killing [1, 5] -25.8% | activity, negative = cell killing [1, 6] -0.506% | Potency [2]

[O]=[Bi][O][Bi]=[O]
inactive: activity, negative = cell killing [1, 3] -6.82% | activity, negative = cell killing [1, 4] -2.13% | activity, negative = cell killing [1, 5] 1.51% | activity, negative = cell killing [1, 6] 0.751% | Potency [2]

CN[C@@H]1[C@@H](O)[C@@H](O[C@@H]2[C@@H](O)[C@H](O[C@H]3O[C@H](CN)[C@@H](O)[C@H](O)[C@H]3O)[C@@H](N)C[C@H]2NC(=O)C(O)CN)OC[C@]1(C)O (stereo not given in full)
inactive: activity, negative = cell killing [1, 3] -11% | activity, negative = cell killing [1, 4] -1.91% | activity, negative = cell killing [1, 5] 4.63% | activity, negative = cell killing [1, 6] 1.73% | Potency [2]

CC(=O)Oc1cccc(C(=O)O)c1OC(C)=O
inactive: activity, negative = cell killing [1, 3] -9% | activity, negative = cell killing [1, 4] -8.06% | activity, negative = cell killing [1, 5] -12.3% | activity, negative = cell killing [1, 6] -14.6% | Potency [2]

CCCCCCOC(=O)c1cccnc1
inactive: activity, negative = cell killing [1, 3] 14.4% | activity, negative = cell killing [1, 4] 7.42% | activity, negative = cell killing [1, 5] -5.32% | activity, negative = cell killing [1, 6] 1.85% | Potency [2]
